Screening data from PubChem BioAssay.
Pf Dd2 growth: Plasmodium falciparum Dd2 growth inhibition. P. falciparum Dd2 growth, SYBR Green, 72 h. Potency, µM (doses to about 28.9 µM), most hits filed as inhibitors. actives 4.3% (n = 120,000). AID 1347417; active = well fitted inhibition curve with a large enough effect; note: nearly all actives have a fitted effect of over 65% in size
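Readout: SYBR Green fluorescence, 485 nm excitation, 535 nm emission, after ~16 h lysis at 37C. Before that, Dd2-infected red cells (2.5% hematocrit) grew 72 h with compound, 29 uM top final concentration.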
Large screens that a line does not name were inactive; ! = not confirmed by another sample. This excerpt belongs to a sample that is enriched for hits.

COc1ccc(Cc2nc3nccc(-c4ccc(F)cc4OC)n3n2)cc1	none
CCS(=O)(=O)N1CCC(Cc2ncc(C)n2Cc2ccccc2)C1 (stereo unspecified)	Pf Dd2 growth 11µM
CNC(=O)[C@@H]1C[C@H](Oc2ccccc2)CN1C(=O)CCOC	none
CC(C)(C)OC(=O)N1CCC(c2c(C(=O)N3CCN(Cc4ccccc4)CC3)cnn2-c2ccc(Cl)cc2)CC1	Pf Dd2 growth 11µM
Cc1ccc(C(=O)N2CCC3(CC2)N(C)C(=O)CS3(=O)=O)cc1	none
CCN1CCC(N2CCCC(N3CCN(c4ccccc4OC)CC3)C2)CC1 (stereo unspecified)	none
CN1CCC(NC(=O)c2n[nH]c3c2CN(C(=O)c2ccccc2)CC3)CC1	none
CC(C)n1cc(CN2C[C@@H](COCC(N)=O)[C@H](c3ccncc3)C2)cn1	none
Cc1[nH]c2ccc(F)cc2c1Cc1nc(C2CCOC2)no1 (stereo unspecified)	none
COc1ccc(CNC(=O)c2ccc3c(c2)N(Cc2ccccc2F)C(=O)c2ccccc2S3(=O)=O)cc1	none
C[S+](=O)([O-])N1CCC(Cn2ccc3c(N4CCOCC4)nc(-c4cncnc4)cc32)CC1	none
Cc1nnnn1-c1cccc(C(=O)N[C@H]2C[C@@H]3OCC[C@H]23)c1	none
COC(=O)c1ccc2c(=O)n3nc(Nc4cc(OC)ccc4OC)sc3nc2c1	none
COc1ccc(-c2ncc3c(n2)OCCN(Cc2ccccc2)C3=O)cc1	Pf Dd2 growth 1.3µM
COCC(=O)N(C1CCOCC1)C1CCN(S(=O)(=O)c2cccnc2)CC1	none
COCCn1cc(CN2CCN(Cc3cccc(F)c3)CC2)ccc1=O	none
O=c1[nH]c(C2CCCN(Cc3ccc(-c4ccccc4)cc3)C2)nc2ccc(F)cc12 (stereo unspecified)	Pf Dd2 growth 8.9µM!
CCn1nccc1C(=O)N1CCCN(C)c2ccccc21	none
CN(C)C[C@@H]1CN(C2CCOCC2)C[C@H]1NC(=O)c1cn(C)cn1	none
CCc1ccc(S(=O)(=O)c2cn(CC(=O)Nc3cccc(C)c3)c3ccc(Cl)cc3c2=O)cc1	none
CC(C)n1ccc2c(NC(=O)Cn3nc4c(cc3=O)CCCCC4)cccc21	none
CN(C)c1cccc(C(=O)N2CCC(n3cc(-c4nc(-c5ccccc5)no4)nn3)C2)c1 (stereo unspecified)	none
CC(=O)N[C@H]1CC[C@]2(C)CCC([C@H](C)C(=O)NCc3ccc(F)cc3)[C@H](O)[C@H]2[C@@H]1C (stereo partly specified)	none
CCCCNCc1ccc(OCC(O)CN2CCSCC2)c(OC)c1 (stereo unspecified)	none
COc1ccc(CCNC(=O)CC2CCOCC2)cc1OC	none
CN(C)CCN(Cc1ccsc1)C(=O)[C@H]1CCC[C@H](O)C1	none
CC(C)Oc1ccccc1CN1CCC([C@@H]2CNC[C@H]2CO)CC1	none
O=C1CC(c2ccccc2)N(Cc2ccncc2)CCCNCCN1 (stereo unspecified)	none
CCOC(=O)c1c(NC(=O)c2ccc(C)c(C)c2)sc2c1CCCCC2	none
COc1ccc(C(=O)N[C@@H]2CN(C(=O)Nc3cccc(C#N)c3)CCC[C@H]2O)cc1	none
CCc1ccc2oc(-c3cccc(NC(=O)c4ccc(N5CCC(C)CC5)c([N+](=O)[O-])c4)c3)nc2c1	Pf Dd2 growth 7.9µM
CCN1c2cc(C(=O)NCCC3=CCCCC3)ccc2C(=O)N2CCCCC21 (stereo unspecified)	none
COc1ccc(C(=O)N2CCN(S(=O)(=O)c3ccc(F)cc3)C[C@@H]2C(=O)N[C@H]2CCCNC2=O)cc1	none
O=C(c1cccc(F)c1)N1CCC(Oc2ccccc2)C1 (stereo unspecified)	none
C[C@]1(CO)[C@H]2Cc3sc(NC(=O)c4ccco4)nc3[C@@H](CC(=O)NCc3cccnc3)[C@]2(C)CC[C@H]1O	Pf Dd2 growth 7.1µM
CC1=C[C@@H](CNC(=O)CC2(CC(=O)O)CCCC2)[C@H](C(C)C)C[C@H]1Cc1nc2ccc(C)cc2[nH]1	none
CC(C)c1ccc(C2=CC(c3cccc(Cl)c3)n3ncnc3N2)cc1 (stereo unspecified)	none
O=C(NCc1cccs1)c1nc(-c2cccnc2)c2cnccn12	Pf Dd2 growth 11µM
COc1ccc(-c2nc(C3CC3)nc3c2CCN(CC2CCCCC2)CC3)cc1	none
Cc1cccc(CN2CCc3c(cc(C(=O)O)n3C)C2)c1	none
COCC1(CNCc2cn(C)c3ccccc23)C[C@@H](O)[C@@H](O)C1 (stereo partly specified)	none
Cc1ccc(Cl)cc1N1CCN(C(=O)C2CCN(S(=O)(=O)c3c(C)noc3/C=C/c3ccccc3F)CC2)CC1	none
Cc1ccc(C(=O)N2CCCC(n3cc(-c4nc(C(C)C)no4)nn3)C2)cc1 (stereo unspecified)	none
CC(=O)N1C[C@@H]2CCCN3CCC[C@@H]([C@H]23)[C@H]1CCCC(=O)N(C)Cc1ccc(N2CCOCC2)cc1	none
